# Results published in PubChem BioAssay (NCATS).
# Inconclusive results are not listed. Entries that show only a call come without a potency. Active and inactive are the calls of the source. Calls follow the shape of the dose curve; as a rule, active = well fitted curve in the direction sought with a large enough effect; inconclusive = small, poorly fitted or top-dose-only effect, or another doubt; inactive = no such curve, though single readings can be large; an effect the other way counts as inactive or inconclusive.
# What was measured:
# [1] = Quantitative High-Throughput drug screen in 47 multiple myeloma cell lines against the NCATS MIPE library collection: MOLP8_DSMZ cell viability assay (AID 1918977); also: nearly all actives have a fitted effect of over 45% in size
# Outline: (§1)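 Viability after 48 h drug exposure was measured as ATP-dependent luminescence. Cells, 500 per well, sat at 37 °C under 5% CO2; DMSO wells set 100%, media-only wells 0%.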
# [2] = Quantitative High-Throughput drug screen in 47 multiple myeloma cell lines against the NCATS MIPE library collection: OCIMY1_PLB cell viability assay (AID 1918979); also: nearly all actives have a fitted effect of over 35% in size; as to viability: series mostly up to about 46 µM
# Outline: as §1
# [3] = Quantitative High-Throughput drug screen in 47 multiple myeloma cell lines against the NCATS MIPE library collection: LP1_DSMZ cell viability assay (AID 1918982); also: nearly all actives have a fitted effect of over 35% in size
# Outline: as §1
# [4] = Quantitative High-Throughput drug screen in 47 multiple myeloma cell lines against the NCATS MIPE library collection: NCIH929_DSMZ cell viability assay (AID 1918978); also: nearly all actives have a fitted effect of over 35% in size
# Outline: as §1
# [5] = Quantitative High-Throughput drug screen in 47 multiple myeloma cell lines against the NCATS MIPE library collection: MM1S_ATCC cell viability assay (AID 1918980); also: nearly all actives have a fitted effect of over 45% in size
# Outline: as §1
# [6] = Quantitative High-Throughput drug screen in 47 multiple myeloma cell lines against the NCATS MIPE library collection: MM1R_ATCC cell viability assay (AID 1918981); also: nearly all actives have a fitted effect of over 35% in size
# Outline: as §1
# [7] = Quantitative High-Throughput drug screen in 47 multiple myeloma cell lines against the NCATS MIPE library collection: KMS28PE_JCRB cell viability assay (AID 1918983); also: nearly all actives have a fitted effect of over 35% in size
# Outline: as §1
# [8] = Quantitative High-Throughput drug screen in 47 multiple myeloma cell lines against the NCATS MIPE library collection: KMS34_JCRB cell viability assay (AID 1918985); also: nearly all actives have a fitted effect of over 40% in size
# Outline: as §1
# [9] = Quantitative High-Throughput drug screen in 47 multiple myeloma cell lines against the NCATS MIPE library collection: OCIMY7_PLB cell viability assay (AID 1918987); also: nearly all actives have a fitted effect of over 65% in size
# Outline: as §1
# Potency is read from the fitted curve at half-maximal effect.
SMILES,Potency [1],Potency [2],Potency [3],Potency [4],Potency [5],Potency [6],Potency [7],Potency [8],Potency [9]
CC[C@@H](C(N)=O)N1CCCC1=O,inactive,inactive,inactive,–,–,–,–,–,–
Cc1ccccc1-n1c(Cn2cnc3c(N)ncnc32)nc2cccc(C)c2c1=O,0.0743 µM (active),–,–,0.0418 µM (active),0.526 µM (active),0.187 µM (active),0.296 µM (active),0.148 µM (active),–
CCC(=O)OC1CCC2C3CCC4=CC(=O)CC[C@@]4(C)C3CC[C@]12C (some centres undefined),inactive,inactive,inactive,–,–,inactive,inactive,inactive,16.6 µM (active)
COC(=O)[C@@H](N)CCCN=C(N)N[N+](=O)[O-],inactive,–,inactive,inactive,inactive,inactive,inactive,–,–
CC(=O)O[C@@]12CO[C@H]1C[C@H](O)[C@@]1(C)C(=O)[C@H](O)C3=C(C)[C@@H](O)C[C@@](O)([C@@H](OC(=O)c4ccccc4)[C@@H]21)C3(C)C,2.96 µM (active),–,–,–,10.5 µM (active),7.43 µM (active),2.64 µM (active),3.72 µM (active),–
CCc1c(C(=O)C(N)=O)c2c(OCC(=O)O)cccc2n1Cc1ccccc1,–,inactive,inactive,inactive,inactive,inactive,7.43 µM (active),–,–
CN1[C@H]2CC(O)C[C@H]1[C@H]1O[C@H]12 (some centres undefined),13.2 µM (active),–,18.7 µM (active),2.64 µM (active),18.7 µM (active),16.6 µM (active),20.9 µM (active),18.7 µM (active),–
C[C@]12CC[C@H]3[C@@H](CCC4=CC(=O)CC[C@@]43C)[C@H]1CC[C@H]2O,inactive,–,–,inactive,inactive,inactive,inactive,–,inactive
CCCCCC[C@H]1C(=O)O[C@H](C)[C@H](NC(=O)c2cccc(NC=O)c2O)C(=O)O[C@@H](C)[C@@H]1OC(=O)CC(C)C,0.235 µM (active),–,0.059 µM (active),0.332 µM (active),4.69 µM (active),–,0.372 µM (active),–,0.187 µM (active)
O=C(Nc1ccncc1)C(=O)c1cn(Cc2ccc(Cl)cc2)c2ccccc12,–,0.118 µM (active),0.0935 µM (active),1.32 µM (active),0.264 µM (active),0.187 µM (active),–,–,–
c1cc2c(cc1[C@H]1OC[C@H]3[C@H]1CO[C@H]3c1ccc3c(c1)OCO3)OCO2,inactive,–,–,inactive,–,inactive,inactive,–,–
Cc1c(C(=O)Nc2cccc(C(F)(F)F)c2)cc(-c2ccccc2)n1CCCN1CCOCC1,20.9 µM (active),–,–,–,20.9 µM (active),–,16.6 µM (active),–,–
O=C(Oc1ccc([N+](=O)[O-])cc1)N1CCC(C(O)(c2ccc3c(c2)OCO3)c2ccc3c(c2)OCO3)CC1,inactive,inactive,inactive,–,–,inactive,inactive,–,–
C[C@@]12OC(=O)[C@]1([C@@H](O)[C@@H]1C=CCCC1)NC(=O)[C@H]2CCCl,0.0053 µM (active),–,0.0166 µM (active),0.001 µM (active),0.0053 µM (active),0.0037 µM (active),0.0083 µM (active),–,0.001 µM (active)
CN(C)[C@@H]1C(=O)C(C(N)=O)=C(O)[C@@]2(O)C(=O)C3=C(O)c4c(O)cccc4[C@@](C)(O)[C@H]3[C@H](O)[C@@H]12,11.8 µM (active),inactive,inactive,–,5.9 µM (active),inactive,–,–,–
O=C(N[C@@H](COc1ccc2[nH]c(=O)[nH]c2c1)c1ccccc1)c1cccn(Cc2ccc(F)c(F)c2)c1=O,inactive,–,–,–,16.6 µM (active),–,–,inactive,–
CC(=CCCC1=CCC(C2=CC(=O)OC2O)OC1O)CCC1=C(C)CCCC1(C)C (centres undefined),inactive,inactive,inactive,–,20.9 µM (active),inactive,–,–,–
CC(O)=C(C#N)C(=O)Nc1cc(Br)ccc1Br,–,inactive,inactive,inactive,20.9 µM (active),20.9 µM (active),14.8 µM (active),–,–
CC=C(C)C(=O)N[C@@H](c1ccccc1)[C@@H](O)C(=O)O[C@H]1C[C@@]2(O)[C@@H](OC(=O)c3ccccc3)[C@@H]3[C@]4(OC(C)=O)CO[C@@H]4C[C@H](O)[C@@]3(C)C(=O)[C@H](OC(C)=O)C(=C1C)C2(C)C,inactive,–,inactive,inactive,inactive,inactive,inactive,inactive,–
CC1(N2CCC(n3c([C@@H]4CCCNC4)nc4ccccc43)CC2)CCCCCCC1,–,20.9 µM (active),23.5 µM (active),11.8 µM (active),4.69 µM (active),14.8 µM (active),inactive,–,–
COc1ccc(CC2NCCc3cc(OC)c(OC)cc32)cc1OC (centres undefined),inactive,–,inactive,–,–,–,inactive,–,–
O=C1CCC[C@@H]2[C@H]3CCCN4CCC[C@@H](CN12)[C@@H]34,–,–,–,inactive,–,–,–,–,–
CCOP(=O)(OCC)C(C)NC(=O)N(CCCl)N=O (centres undefined),–,inactive,–,inactive,–,inactive,inactive,–,–
C[C@](O)(COc1ccc(C#N)cc1)C(=O)Nc1ccc(C#N)c(C(F)(F)F)c1,–,inactive,inactive,–,–,–,–,–,–
NC1=NC(=O)N2CC12 (centres undefined),–,inactive,inactive,9.35 µM (active),inactive,inactive,–,inactive,–
